# About 7,700 (2.3%) of roughly 330,000 compounds were called active. Roughly 26% stayed inconclusive and do not appear here. This excerpt belongs to a sample that is enriched for actives. Unmarked numbers belong to inactive results. Calls come from the whole dose curve; as a rule, active = well fitted inhibition curve with a large enough effect; inconclusive = small, poorly fitted or top-dose-only effect, or effect the other way; inactive = flat fitted curve, though single readings scatter.
# Assay: qHTS screen for small molecules that inhibit ELG1-dependent DNA repair in human embryonic kidney (HEK293T) cells expressing luciferase-tagged ELG1; note: nearly all actives have a fitted effect of over 55% in size
# Details: HEK293T ELG1-luciferase reporter, luminescence, 16 h, DNA damage induced by 5-fluorouridine; series mostly up to 46.1 µM; activity change, negative = inhibition: at the top concentration
# Source text: NIH Molecular Libraries Probe Production Network [MLPCN] NIH Chemical Genomics Center [NCGC] MLPCN Grant: 1 R03 MH092164-01 Assay Provider: Kyungjae Myung, NHGRI, NIH Keywords: MLPCN, qHTS, NCGC, genotoxicity, cancer Assay Overview: Cancer cells divide rapidly compared to normal cells in the body. During cell division, cancer cells need to duplicate their genome by DNA replication. The failure of genome duplication leads to cancer cells' death. Therefore, inhibitors of DNA replication could specifically kill cancer cells. Based on this concept, many chemotherapeutic agents were developed and have been used to treat cancer patients. However, there are a limited number of agents available in the clinical setting, and some of those that do exist have low efficacy and severe side effects. Therefore, if we can find the compounds that effectively block DNA replication either by directly damaging DNA or by inhibiting other cellular mechanisms, the options for cancer treatment will be broadened. With this in mind, we developed a quantitative high-throughput ELG1-luciferase reporter gene assay. Small molecules that specifically block ELG1 function in response to DNA damage can be identified by monitoring the suppression of luciferase activity. Since ELG1 defines a pathway for repairing DNA damage, agents blocking ELG1 function can be used to sensitize cancer cells to chemotherapeutic agents whose mechanism of action involves the induction of DNA damage.
# Assay Protocol Summary: For genotoxicity screening, 2,000 cells in 4 uL/well were dispensed into white, solid-bottom 1536-well plates using a solenoid-based dispenser. Following transfer of 1 uL 5-Fluorouridine and 23 nL compound or DMSO vehicle by a pin tool, the plates were incubated 16 hr at 37 °C and 5% CO2. 5 ul ONE-Glo (Promega) was then added to each plate and following a 30 min incubation at room temperature, luciferase activity was quantified on a ViewLux CCD-based plate reader.
# % is set by controls: 0 for no effect and ±100 for the full control effect; potency is the fitted concentration of half-maximal effect.
Compound,Potency,"activity change, negative = inhibition"
c1cc2c(cc1C1OCC3C(c4ccc5c(c4)OCO5)OCC13)OCO2 (stereo not given),–,-8.1%
CC(=O)Nc1ccc(C(=O)C(Cc2ccccc2)N(C)C)cc1 (stereo not given),–,4.04%
COc1cc(-n2c(=S)[nH]c3ccc(C)cc3c2=O)c(Cl)cc1Cl,16.4 µM (active),–
COc1ccc(CNCCc2ccc3c(c2)OCO3)c(OC)c1OC,–,-12.2%
COC(=O)C1=C(c2ccc(F)cc2OCc2ccccc2)C[C@@H]2CC[C@H]1N2C(=O)NCc1ccc(C(C)(C)C)cc1,–,1.55%
CN(C)CCN(CC1CCCN(Cc2ccccc2F)C1)C(=O)Cc1ccc(F)c(F)c1 (stereo not given),–,-0.923%
COc1ccc2[nH]c3c(c2c1)CCN[C@H]3C,–,-0.326%
Cc1c(Oc2cc(NN3CCCCC3)c([N+](=O)[O-])cc2[N+](=O)[O-])cccc1[N+](=O)[O-],–,27.2%
O=c1[nH]c(O)c(C=Nc2cc(F)cc(F)c2)c(=O)[nH]1,–,-9.9%
c1ccc(CC2CCCCN2)cc1 (stereo not given),–,0.138%
COC(=O)C1=C(c2ccc(Cl)c(C(F)(F)F)c2)C[C@@H]2CC[C@H]1N2C(=O)NC1CC1,–,-20.8%
O=C(Cc1ccc(Cl)cc1)NCCN1CCN(C(=O)Cc2ccc(Cl)cc2)CC1,–,-15.8%
CCOC(=O)C(O)(c1ccc(NC(=O)c2ccco2)c(OC)c1)C(F)(F)F (stereo not given),–,10.8%
O=C(c1ccccc1[N+](=O)[O-])N1CCC2(CC1)OCCO2,–,-2.85%
CN(c1ccccc1)c1ccc([N+](=O)[O-])c2nonc12,–,-0.77%
CCN(CC)C(=O)Oc1ccc(NC(=O)N2CCOCC2)cc1,–,-12.4%
O=C(c1cc2nc(-c3ccccc3)cc(-c3ccccc3)n2n1)N1CCC2(CC1)OCCO2,20.6 µM (active),–
COC1=CC=C2[C@H]3Cc4ccc(OC)c5c4[C@@]2(CCN3C)C1O5 (stereo not given in full),–,3.28%
Cc1ccccc1NC(=O)COC(=O)c1cc(C)n(C2CC2)c1C,–,-17.9%
CCN1C(=O)C(=Cc2c(C)n(CC(=O)NCC3CCCO3)c3ccccc23)C(=O)N(CC)C1=S (stereo not given),–,-1.72%
CCC(C)n1c(O)c(/C=N/Nc2nc3c(c(=O)n(C)c(=O)n3C)n2C)c(=O)[nH]c1=S (stereo not given),23.1 µM (active),–
O=C(NC(=S)N1C[C@H]2C[C@H](C1)c1cccc(=O)n1C2)c1ccc(F)cc1,–,1.64%
COc1ccccc1NC(=O)N1C[C@@H]2C[C@@H](C1)c1cccc(=O)n1C2,–,7.46%
CC1CCC(N(C)C2CCN(C)CC2)CC1 (stereo not given),–,-6.89%
CCOc1cccc(=NC2CCCCC2)c2c(C)[nH]c(C)c12,10.3 µM (active),–

Compound,Potency,"activity change, negative = inhibition"
COC(=O)C1=C(c2cccc(OCc3ccccc3)c2)C[C@@H]2CC[C@H]1N2C(=O)NNCc1ccccc1,–,-26.5%
CCCCCn1c(=O)c(C(=O)NCc2ccccc2)c(O)c2ccccc21,–,-26.2%
Cc1ncoc1C(=O)NCCC(c1ccccc1)c1ccccc1,20.6 µM (active),–
COc1cc(Cn2c(N)c(C(=O)NCc3ccco3)c3nc4ccccc4nc32)cc(OC)c1OC,3.26 µM (active),–
Oc1cc2c(cc1CN1CCN(c3ccccc3)CC1)OCO2,–,4.24%
O=C(/C=C/c1cccs1)c1cc(Cl)ccc1OC(=O)N1CCOCC1,18.4 µM (active),–
CC(Cc1ccccc1)NCCC(c1ccccc1)c1ccccc1 (stereo not given),–,-13.5%
O=C(c1cc(-c2ccncc2)nc2ccccc12)N1CCC2(CC1)OCCO2,–,-25.8%
COC(=O)C1=C(c2cccc(OCc3ccccc3)c2)C[C@@H]2CC[C@H]1N2C(=O)NCc1ccc(Br)cc1,–,-23.4%
COC(=O)C1=C(c2ccc(Cl)c(C(F)(F)F)c2)C[C@@H]2CC[C@H]1N2C(=O)NC(C)C,–,-3.51%
COc1ccc(N2C(=O)/C(=C/c3ccco3)C(=O)NC2=S)cc1,–,-10.8%
CCc1ccc(OCC(=O)N2CCN(CC(=O)Nc3ccccc3Cl)CC2)cc1,–,-14.5%
CCCCCCCCCCCCn1ccc(=N)cc1,5.8 µM (active),–
Cc1nc2ccccc2c(=O)n1-c1ccc(Cl)cc1Cl,–,-3.5%
CC[C@H]1CN2CCc3cc(OC)c(OC)cc3[C@@H]2C[C@@H]1C[C@H]1NCCc2cc(OC)c(OC)cc21,0.259 µM (active),–
O=C(O)c1ccccc1NC(=O)C1C2CCC(O2)C1C(=O)O (stereo not given),–,27.7%
Cc1cccc(NC(=O)N2CC3CC(C2)c2cccc(=O)n2C3)c1 (stereo not given),–,23.2%
CCC(=O)c1ccc(OCC(=O)N2CCN(CC(=O)Nc3ccc(C)cc3)CC2)cc1,–,1.39%
COC(=O)[C@@H]1C(OC(=O)c2ccccc2)CC2CCC1N2C (stereo not given in full),–,2.1%
C[C@]12CCC3C(CC[C@H]4C[C@@H](O)CC[C@]34C)C1CC[C@@H]2O (stereo not given in full),–,5.31%
COc1cccc(OC)c1C(=O)NC(=S)N1C[C@H]2C[C@H](C1)c1cccc(=O)n1C2,–,18%
CCCCn1c(=O)c(C(=O)Nc2ccccc2Cl)c(O)c2ccccc21,–,14.3%
COc1ccc(CNCCc2c[nH]c3ccccc23)cc1OC,–,-3.99%
C[C@]12CC[C@H](O)CC1=C([N+](=O)[O-])CC1C2CC[C@@]2(C)C1CC[C@@H]2O (stereo not given in full),–,-28%
Cc1ncc(CC(=O)n2cc(C(=O)c3cc(Cl)ccc3O)cn2)s1,20.6 µM (active),–

# Reference: PubChem BioAssay AID504467 (National Center for Advancing Translational Sciences (NCATS), 2011)
